Drawing on PMC7862700, “An all-to-all approach to the identification of sequence-specific readers for epigenetic DNA modifications on cytosine”, this text covers binding signal for one sequence.

Holding throughout (experiment): DAPPL (digital affinity profiling via proximity ligation, sequencing); 10 mM Tris-HCl pH 7.5, 50 mM NaCl, 1 mM DTT, 4% glycerol, room temperature, 30 min; GST-TFs on glutathione beads, 16-mer random dsDNA library, 0.1% formaldehyde crosslink after washing; high values mean tight binding
In experiment [1] the target is T1, FEV (Homo sapiens, UniProt Q99581 1-238).
T1 sequence: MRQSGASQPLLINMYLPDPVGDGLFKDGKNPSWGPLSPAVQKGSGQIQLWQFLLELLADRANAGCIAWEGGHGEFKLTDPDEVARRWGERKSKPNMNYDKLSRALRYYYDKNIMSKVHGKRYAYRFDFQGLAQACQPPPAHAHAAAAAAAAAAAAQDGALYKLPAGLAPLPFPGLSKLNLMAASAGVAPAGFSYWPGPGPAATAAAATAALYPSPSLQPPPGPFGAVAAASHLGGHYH
The settings on record: protein: recombinant; tags: N-terminal GST; dsDNA, one strand shown. The gist of the method:
(§1)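 Binding signal is each hexamer's read frequency for a factor divided by its frequency in the tag-only sample. The factors were GST-fused human transcription factors from yeast, captured on glutathione beads, DNA-barcoded and pooled with that sample. Pools were incubated with 200 nmole of a random double-stranded 16-mer DNA library in Tris/NaCl/DTT/glycerol buffer at room temperature for 30 min, then washed, crosslinked with 0.1% formaldehyde, proximity-ligated with BsaI/T4 ligase (1 h, 37 °C), PCR-amplified and sequenced on an Illumina NextSeq500.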

Experiment [2] addresses ETV5 (Homo sapiens, UniProt P41161 1-510). As to conditions: protein: recombinant; tags: N-terminal GST; dsDNA, one strand shown. The gist of the method: as §1
For experiment [3], the target named is HSF1 (Homo sapiens, UniProt Q00613 1-529). As to conditions: protein: recombinant; tags: N-terminal GST; chain copies: 3; dsDNA, one strand shown. The gist of the method: as §1
HSF1, sequence (Q00613 whole entry): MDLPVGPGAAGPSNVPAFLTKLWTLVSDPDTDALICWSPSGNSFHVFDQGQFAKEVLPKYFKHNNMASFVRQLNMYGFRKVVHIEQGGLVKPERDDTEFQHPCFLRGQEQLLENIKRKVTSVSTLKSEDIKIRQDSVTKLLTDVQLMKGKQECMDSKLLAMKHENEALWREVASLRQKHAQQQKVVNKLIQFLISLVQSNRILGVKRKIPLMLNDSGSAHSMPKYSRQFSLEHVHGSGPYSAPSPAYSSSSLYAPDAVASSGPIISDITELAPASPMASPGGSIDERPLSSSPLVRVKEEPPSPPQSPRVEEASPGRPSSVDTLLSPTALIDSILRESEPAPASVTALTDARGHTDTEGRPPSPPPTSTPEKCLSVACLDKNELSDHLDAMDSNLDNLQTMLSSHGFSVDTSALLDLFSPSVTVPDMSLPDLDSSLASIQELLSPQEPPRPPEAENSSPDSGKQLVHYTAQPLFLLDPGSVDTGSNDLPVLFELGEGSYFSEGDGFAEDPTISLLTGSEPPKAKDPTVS
In experiment [4] the target is T2, SPIC (Homo sapiens, UniProt Q8N5J4 1-248).
T2 sequence: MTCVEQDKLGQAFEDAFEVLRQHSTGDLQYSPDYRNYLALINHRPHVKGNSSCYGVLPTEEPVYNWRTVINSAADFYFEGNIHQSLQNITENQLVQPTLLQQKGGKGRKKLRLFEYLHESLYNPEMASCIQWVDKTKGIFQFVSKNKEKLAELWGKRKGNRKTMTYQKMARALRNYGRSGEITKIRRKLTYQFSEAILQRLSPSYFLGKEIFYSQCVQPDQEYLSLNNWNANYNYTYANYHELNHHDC
The settings on record: protein: recombinant; tags: N-terminal GST; dsDNA, one strand shown. The gist of the method:
as §1

Experiment [5] has as its target ELF4 (Homo sapiens, UniProt Q99607 1-663). As to conditions: protein: recombinant; tags: N-terminal GST; dsDNA, one strand shown. Put shortly: as §1
Experiment [6] addresses T3, ELK4 (Homo sapiens, UniProt P28324-2 1-405).
T3 sequence: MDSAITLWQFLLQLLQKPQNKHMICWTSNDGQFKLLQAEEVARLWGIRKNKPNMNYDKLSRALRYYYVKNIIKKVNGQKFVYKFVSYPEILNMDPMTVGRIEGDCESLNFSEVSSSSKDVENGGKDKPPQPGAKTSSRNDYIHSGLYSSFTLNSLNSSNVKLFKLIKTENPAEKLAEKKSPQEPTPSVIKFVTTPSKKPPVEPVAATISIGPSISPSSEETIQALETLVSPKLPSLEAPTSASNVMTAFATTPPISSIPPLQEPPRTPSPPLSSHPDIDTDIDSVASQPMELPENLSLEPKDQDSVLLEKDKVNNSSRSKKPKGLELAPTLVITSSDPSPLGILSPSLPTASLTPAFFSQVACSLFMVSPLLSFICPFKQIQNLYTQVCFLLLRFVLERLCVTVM
As to conditions: protein: recombinant; tags: N-terminal GST; dsDNA, one strand shown. Put shortly: as §1

Experiment [7] concerns the target T4, ETV2 (Homo sapiens, UniProt O00321 1-342).
T4 sequence: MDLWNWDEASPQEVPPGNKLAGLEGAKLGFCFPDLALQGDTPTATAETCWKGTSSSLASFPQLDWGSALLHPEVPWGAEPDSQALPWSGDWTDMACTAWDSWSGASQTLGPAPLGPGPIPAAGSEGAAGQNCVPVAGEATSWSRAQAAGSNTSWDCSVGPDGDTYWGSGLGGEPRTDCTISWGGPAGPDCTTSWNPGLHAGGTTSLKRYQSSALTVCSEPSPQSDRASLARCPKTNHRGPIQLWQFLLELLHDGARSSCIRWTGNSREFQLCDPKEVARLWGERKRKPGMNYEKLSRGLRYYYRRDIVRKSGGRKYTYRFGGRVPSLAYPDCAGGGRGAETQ
As to conditions: protein: recombinant; tags: N-terminal GST; dsDNA, one strand shown. The gist of the method:
as §1

Experiment [8] has as its target T5, ELF3 (Homo sapiens, UniProt P78545 1-371).
T5 sequence: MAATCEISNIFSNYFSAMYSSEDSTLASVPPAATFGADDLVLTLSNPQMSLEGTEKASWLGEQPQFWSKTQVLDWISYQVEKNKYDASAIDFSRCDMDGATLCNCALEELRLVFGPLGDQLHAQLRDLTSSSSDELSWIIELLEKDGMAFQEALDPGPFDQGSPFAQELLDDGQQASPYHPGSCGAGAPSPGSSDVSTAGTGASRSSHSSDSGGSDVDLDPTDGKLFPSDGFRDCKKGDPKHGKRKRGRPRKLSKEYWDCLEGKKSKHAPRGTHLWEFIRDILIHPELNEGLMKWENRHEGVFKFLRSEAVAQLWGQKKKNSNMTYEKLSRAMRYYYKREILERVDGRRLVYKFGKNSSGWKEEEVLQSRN
As to conditions: protein: recombinant; tags: N-terminal GST; dsDNA, one strand shown. The gist of the method:
as §1

For experiment [9], the target named is CRX (Homo sapiens, UniProt O43186 1-299). The settings on record: protein: recombinant; tags: N-terminal GST; dsDNA, one strand shown. Put shortly: as §1
CRX, sequence (O43186 whole entry): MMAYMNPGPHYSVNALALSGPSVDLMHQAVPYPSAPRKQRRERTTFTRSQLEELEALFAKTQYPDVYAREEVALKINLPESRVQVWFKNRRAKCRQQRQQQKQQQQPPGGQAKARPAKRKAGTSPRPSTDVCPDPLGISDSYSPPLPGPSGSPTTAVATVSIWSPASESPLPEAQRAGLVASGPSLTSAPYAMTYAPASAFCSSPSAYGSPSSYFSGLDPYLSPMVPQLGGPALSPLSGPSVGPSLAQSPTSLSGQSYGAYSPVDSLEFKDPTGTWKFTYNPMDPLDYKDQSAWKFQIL
For experiment [10], the target named is ETV1 (Homo sapiens, UniProt P50549 1-477). The settings on record: protein: recombinant; tags: N-terminal GST; dsDNA, one strand shown. Put shortly:
as §1

Experiment [11] concerns the target T6, ERF (Homo sapiens, UniProt P50548 1-548).
T6 sequence: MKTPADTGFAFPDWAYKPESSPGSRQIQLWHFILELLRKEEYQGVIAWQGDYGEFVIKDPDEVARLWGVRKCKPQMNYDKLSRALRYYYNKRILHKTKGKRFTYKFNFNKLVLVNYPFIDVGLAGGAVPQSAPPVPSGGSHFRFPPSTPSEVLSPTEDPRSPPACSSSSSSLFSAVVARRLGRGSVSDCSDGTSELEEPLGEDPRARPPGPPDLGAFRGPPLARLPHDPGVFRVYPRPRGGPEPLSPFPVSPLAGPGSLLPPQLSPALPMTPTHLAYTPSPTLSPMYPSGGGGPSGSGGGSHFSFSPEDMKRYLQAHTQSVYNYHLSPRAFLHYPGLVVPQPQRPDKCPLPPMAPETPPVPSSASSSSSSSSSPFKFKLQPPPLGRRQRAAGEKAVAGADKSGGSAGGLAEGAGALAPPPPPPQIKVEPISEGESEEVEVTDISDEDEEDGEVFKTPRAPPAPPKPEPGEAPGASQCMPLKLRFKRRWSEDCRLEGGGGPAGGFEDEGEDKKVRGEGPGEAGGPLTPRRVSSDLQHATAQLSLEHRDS
The settings on record: protein: recombinant; tags: N-terminal GST; dsDNA, one strand shown. The gist of the method: as §1

In experiment [12] the target is T7, ETV3L (Homo sapiens, UniProt Q6ZN32 1-361).
T7 sequence: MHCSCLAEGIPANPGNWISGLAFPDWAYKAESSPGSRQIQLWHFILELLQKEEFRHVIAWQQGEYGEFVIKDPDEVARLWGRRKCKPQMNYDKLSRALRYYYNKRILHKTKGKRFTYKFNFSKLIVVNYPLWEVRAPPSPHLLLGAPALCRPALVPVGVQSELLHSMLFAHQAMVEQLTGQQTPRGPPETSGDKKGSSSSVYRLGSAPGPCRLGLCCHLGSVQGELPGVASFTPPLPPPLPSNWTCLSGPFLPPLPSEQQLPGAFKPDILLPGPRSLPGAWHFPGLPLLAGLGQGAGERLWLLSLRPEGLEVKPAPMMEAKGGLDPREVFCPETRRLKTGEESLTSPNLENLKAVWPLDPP
The settings on record: protein: recombinant; tags: N-terminal GST; dsDNA, one strand shown. Put shortly:
as §1

Experiment [13] concerns the target T8, ETS2 (Homo sapiens, UniProt P15036 1-469).
T8 sequence: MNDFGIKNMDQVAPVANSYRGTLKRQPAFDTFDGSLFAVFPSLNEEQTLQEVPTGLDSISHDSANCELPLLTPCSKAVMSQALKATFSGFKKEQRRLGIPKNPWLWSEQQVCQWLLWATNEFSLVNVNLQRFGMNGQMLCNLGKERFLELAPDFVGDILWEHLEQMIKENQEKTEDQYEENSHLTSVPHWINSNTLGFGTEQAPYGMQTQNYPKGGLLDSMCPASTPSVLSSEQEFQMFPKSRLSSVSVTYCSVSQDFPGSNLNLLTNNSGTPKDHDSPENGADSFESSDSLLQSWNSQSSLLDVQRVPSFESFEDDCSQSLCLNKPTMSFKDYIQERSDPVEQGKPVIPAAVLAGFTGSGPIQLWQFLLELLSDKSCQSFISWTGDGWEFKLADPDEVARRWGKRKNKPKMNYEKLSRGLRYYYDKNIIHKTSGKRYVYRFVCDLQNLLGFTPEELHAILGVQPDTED
The settings on record: protein: recombinant; tags: N-terminal GST; dsDNA, one strand shown. The gist of the method:
as §1

Experiment [14] has as its target T9, SPDEF (Homo sapiens, UniProt O95238 1-335).
T9 sequence: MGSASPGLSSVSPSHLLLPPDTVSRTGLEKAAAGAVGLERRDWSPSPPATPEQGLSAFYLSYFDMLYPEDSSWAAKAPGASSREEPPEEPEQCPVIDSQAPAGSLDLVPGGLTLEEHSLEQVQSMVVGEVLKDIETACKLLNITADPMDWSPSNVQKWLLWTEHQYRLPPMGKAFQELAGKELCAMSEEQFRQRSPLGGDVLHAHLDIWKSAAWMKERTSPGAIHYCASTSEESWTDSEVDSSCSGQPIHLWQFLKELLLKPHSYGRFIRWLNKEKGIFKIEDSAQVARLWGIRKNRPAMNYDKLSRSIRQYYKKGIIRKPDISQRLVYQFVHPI
As to conditions: protein: recombinant; tags: N-terminal GST; dsDNA, one strand shown. Put shortly:
as §1

In experiment [15] the target is T10, ETV7 (Homo sapiens, UniProt Q9Y603 1-341).
T10 sequence: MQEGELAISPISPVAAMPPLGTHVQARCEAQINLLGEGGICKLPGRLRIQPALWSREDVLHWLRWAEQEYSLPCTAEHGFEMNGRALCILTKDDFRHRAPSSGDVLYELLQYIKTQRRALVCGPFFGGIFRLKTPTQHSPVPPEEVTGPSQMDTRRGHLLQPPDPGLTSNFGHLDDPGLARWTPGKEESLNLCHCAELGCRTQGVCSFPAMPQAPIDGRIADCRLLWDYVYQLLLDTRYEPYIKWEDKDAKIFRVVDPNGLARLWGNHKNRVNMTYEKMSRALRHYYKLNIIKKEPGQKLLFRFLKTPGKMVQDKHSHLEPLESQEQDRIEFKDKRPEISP
The settings on record: protein: recombinant; tags: N-terminal GST; dsDNA, one strand shown. The gist of the method: as §1

Experiment [16] concerns the target T11, ELF5 (Homo sapiens, UniProt Q9UKW6-2 1-255).
T11 sequence: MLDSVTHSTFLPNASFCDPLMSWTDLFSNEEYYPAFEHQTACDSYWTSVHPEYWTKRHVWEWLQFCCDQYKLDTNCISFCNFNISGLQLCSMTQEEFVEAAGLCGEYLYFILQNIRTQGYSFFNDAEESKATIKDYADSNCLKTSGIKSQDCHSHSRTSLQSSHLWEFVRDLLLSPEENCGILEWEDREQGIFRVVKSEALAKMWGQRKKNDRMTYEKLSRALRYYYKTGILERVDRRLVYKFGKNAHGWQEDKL
The settings on record: protein: recombinant; tags: N-terminal GST; dsDNA, one strand shown. Put shortly: as §1

For experiment [17], the target named is T12, ETV3 (Homo sapiens, UniProt P41162-2 1-143).
T12 sequence: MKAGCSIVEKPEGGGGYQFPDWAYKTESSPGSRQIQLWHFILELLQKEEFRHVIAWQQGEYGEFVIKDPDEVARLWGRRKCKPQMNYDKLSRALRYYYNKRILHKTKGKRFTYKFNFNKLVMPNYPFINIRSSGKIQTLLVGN
As to conditions: protein: recombinant; tags: N-terminal GST; dsDNA, one strand shown. The gist of the method: as §1

Experiment [18] deals with ETV6 (Homo sapiens, UniProt P41212 1-452). As to conditions: protein: recombinant; tags: N-terminal GST; dsDNA, one strand shown. The gist of the method:
as §1

ELF4, sequence (Q99607 whole entry): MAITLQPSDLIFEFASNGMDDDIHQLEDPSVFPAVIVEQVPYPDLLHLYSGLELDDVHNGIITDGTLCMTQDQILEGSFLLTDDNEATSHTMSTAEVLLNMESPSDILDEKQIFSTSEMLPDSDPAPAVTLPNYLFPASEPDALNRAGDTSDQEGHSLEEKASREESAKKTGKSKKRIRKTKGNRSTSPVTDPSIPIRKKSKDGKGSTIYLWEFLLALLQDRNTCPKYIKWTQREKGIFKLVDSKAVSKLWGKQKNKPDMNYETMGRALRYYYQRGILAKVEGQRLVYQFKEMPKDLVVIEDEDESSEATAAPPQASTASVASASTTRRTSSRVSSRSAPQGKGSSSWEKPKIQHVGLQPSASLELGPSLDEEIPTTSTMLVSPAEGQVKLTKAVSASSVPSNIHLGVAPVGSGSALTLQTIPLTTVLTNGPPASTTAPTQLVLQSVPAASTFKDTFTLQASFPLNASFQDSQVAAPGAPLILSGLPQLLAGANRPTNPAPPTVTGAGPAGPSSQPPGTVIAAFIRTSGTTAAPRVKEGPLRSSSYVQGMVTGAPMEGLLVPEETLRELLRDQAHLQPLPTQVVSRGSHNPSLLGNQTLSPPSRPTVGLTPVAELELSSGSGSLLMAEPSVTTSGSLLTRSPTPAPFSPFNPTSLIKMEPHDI
ETV6, sequence (P41212 whole entry): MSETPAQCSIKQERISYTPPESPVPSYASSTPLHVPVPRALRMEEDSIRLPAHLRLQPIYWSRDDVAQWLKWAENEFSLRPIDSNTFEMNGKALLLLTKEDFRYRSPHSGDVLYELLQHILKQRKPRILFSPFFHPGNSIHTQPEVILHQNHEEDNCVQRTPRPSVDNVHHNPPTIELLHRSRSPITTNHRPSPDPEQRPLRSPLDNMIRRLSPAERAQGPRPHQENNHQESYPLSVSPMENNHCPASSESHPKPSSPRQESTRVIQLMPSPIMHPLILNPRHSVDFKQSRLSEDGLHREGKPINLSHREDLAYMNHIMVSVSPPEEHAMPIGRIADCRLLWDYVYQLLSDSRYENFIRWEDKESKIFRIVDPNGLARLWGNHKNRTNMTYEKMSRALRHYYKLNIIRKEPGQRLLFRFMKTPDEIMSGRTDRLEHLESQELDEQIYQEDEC
ETV1, sequence (P50549 whole entry): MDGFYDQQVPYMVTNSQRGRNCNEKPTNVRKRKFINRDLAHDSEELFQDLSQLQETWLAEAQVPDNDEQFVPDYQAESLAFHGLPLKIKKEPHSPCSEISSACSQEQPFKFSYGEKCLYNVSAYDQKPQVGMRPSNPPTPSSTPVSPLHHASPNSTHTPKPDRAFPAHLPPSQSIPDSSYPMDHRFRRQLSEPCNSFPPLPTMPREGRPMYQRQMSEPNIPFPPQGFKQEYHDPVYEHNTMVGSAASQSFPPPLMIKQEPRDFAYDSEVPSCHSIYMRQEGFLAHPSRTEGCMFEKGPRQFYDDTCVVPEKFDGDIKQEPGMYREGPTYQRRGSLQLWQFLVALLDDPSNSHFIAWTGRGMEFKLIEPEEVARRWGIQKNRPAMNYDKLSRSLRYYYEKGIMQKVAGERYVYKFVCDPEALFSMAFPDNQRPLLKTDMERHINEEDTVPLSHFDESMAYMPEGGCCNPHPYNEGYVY
ETV5, sequence (P41161 whole entry): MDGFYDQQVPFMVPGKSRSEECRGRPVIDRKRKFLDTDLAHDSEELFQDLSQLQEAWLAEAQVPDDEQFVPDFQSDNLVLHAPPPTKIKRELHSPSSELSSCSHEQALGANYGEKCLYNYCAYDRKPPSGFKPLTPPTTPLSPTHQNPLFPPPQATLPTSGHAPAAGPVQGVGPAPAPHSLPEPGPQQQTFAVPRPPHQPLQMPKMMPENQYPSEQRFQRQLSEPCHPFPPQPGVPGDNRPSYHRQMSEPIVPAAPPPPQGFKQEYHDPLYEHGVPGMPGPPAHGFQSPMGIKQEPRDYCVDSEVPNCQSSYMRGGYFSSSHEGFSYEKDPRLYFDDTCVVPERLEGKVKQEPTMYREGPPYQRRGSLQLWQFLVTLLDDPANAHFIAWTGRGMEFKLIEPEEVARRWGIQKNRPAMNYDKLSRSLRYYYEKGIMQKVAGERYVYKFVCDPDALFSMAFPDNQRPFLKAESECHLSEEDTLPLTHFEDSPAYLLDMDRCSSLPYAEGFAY

Turning to ATATTA, the binding signal is 1.07 fold enrichment (6-mer frequency, TF over GST control) in experiment [1]; 1.14 fold enrichment (6-mer frequency, TF over GST control) in experiment [2]; 1.35 fold enrichment (6-mer frequency, TF over GST control) in experiment [3]; 1.23 fold enrichment (6-mer frequency, TF over GST control) in [4]; 1.13 fold enrichment (6-mer frequency, TF over GST control) in [5]; 1.16 fold enrichment (6-mer frequency, TF over GST control) in experiment [6]. The binding signal in [7] was 1.13 fold enrichment (6-mer frequency, TF over GST control); in experiment [8] it was 1.21 fold enrichment (6-mer frequency, TF over GST control); in experiment [9], 1.8 fold enrichment (6-mer frequency, TF over GST control); in experiment [10], 1.17 fold enrichment (6-mer frequency, TF over GST control); in experiment [11], 1.16 fold enrichment (6-mer frequency, TF over GST control); in experiment [12], 1.17 fold enrichment (6-mer frequency, TF over GST control). Further, the binding signal in [13] was 1.06 fold enrichment (6-mer frequency, TF over GST control); in experiment [14] it was 1.11 fold enrichment (6-mer frequency, TF over GST control); in [15], 1.1 fold enrichment (6-mer frequency, TF over GST control); in experiment [16] it was 1.09 fold enrichment (6-mer frequency, TF over GST control); in experiment [17] it was 1.18 fold enrichment (6-mer frequency, TF over GST control); in experiment [18] it was 1.13 fold enrichment (6-mer frequency, TF over GST control).
